PubChem BioAssay AID1159580 (chemical genetic matrix, 2015)
Hit rate of the full screen: of about 5,500 compounds, about 2,000 (36%) were called active. Another 18% or so got no clear call; they are omitted. No stated cut-off is given here; in the data, active means normalized growth mostly below about 0.91 (no sharp cut-off); inconclusive means no clear call, values can overlap the other calls; inactive means mostly above about 0.92. The list shows a part of the results.

Experiment: chemical genetic growth profiling, strain panel (AID 1159580);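 further: tested at 20 µM; growth read once vehicle control cultures reached saturation at 30 °C; 1 = growth at the plate median or of vehicle wells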
Details: S. cerevisiae deletion strains, growth OD

Measured: normalized growth

NNC(=O)c1ccc(O)cc1
inactive: locus YAL013W, strain DEP1, stronger effect = lower value 0.949 | locus YAL040C, strain CLN3, stronger effect = lower value 0.963 | locus YCL061C, strain MRC1 (second series), stronger effect = lower value 0.991 | locus YDR150W, strain NUM1, stronger effect = lower value 1.01 | locus YDR363W, strain ESC2, stronger effect = lower value 0.99 | locus YER002W, strain NOP16, stronger effect = lower value 0.985 | locus YGR078C, strain PAC10, stronger effect = lower value 0.992 | locus YJR075W, strain HOC1, stronger effect = lower value 0.988 | locus YMR263W, strain SAP30, stronger effect = lower value 0.986 | locus YNL153C, strain GIM3, stronger effect = lower value 0.989 | locus YNL175C, strain NOP13, stronger effect = lower value 0.994 | locus YNL197C, strain WHI3, stronger effect = lower value 0.991 | locus YNL224C, strain SQS1, stronger effect = lower value 0.974 | locus YNL322C, strain KRE1, stronger effect = lower value 0.97 | locus YOR083W, strain WHI5 (second series), stronger effect = lower value 1.05 | locus YPL055C, strain LGE1, stronger effect = lower value 0.977 | locus YPL241C, strain CIN2, stronger effect = lower value 0.988
